According to PubChem BioAssay (Tox21):
Values joined by “and” are separate entries in the source; they are usually repeats but may differ in a detail not shown here. Equal entries are not always repeated. Inconclusive results are not listed. A call without a number means that no potency is given here. Where a structure was tested more than once in an assay, its records may differ in their call. Active and inactive are the calls of the source. Unless noted, calls come from the whole dose curve; as a rule, active = well fitted curve in the direction sought with a large enough effect in the repeat runs; inconclusive = weak or mixed curves; inactive = no such curve, though single readings can be large; an effect the other way counts as inactive or inconclusive.

Tests used:
[1] = biological target: Luciferin 4-monooxygenase (Photinus pyralis) (UniProt P08659); assay: qHTS assay to identify small molecule inhibitors of firefly luciferase (AID 1224835); note: nearly all actives have a fitted effect of over 25% in size; note: potency is the fitted concentration of half-maximal effect
Sequence of Luciferin 4-monooxygenase (Photinus pyralis) (P08659 whole entry, looked up): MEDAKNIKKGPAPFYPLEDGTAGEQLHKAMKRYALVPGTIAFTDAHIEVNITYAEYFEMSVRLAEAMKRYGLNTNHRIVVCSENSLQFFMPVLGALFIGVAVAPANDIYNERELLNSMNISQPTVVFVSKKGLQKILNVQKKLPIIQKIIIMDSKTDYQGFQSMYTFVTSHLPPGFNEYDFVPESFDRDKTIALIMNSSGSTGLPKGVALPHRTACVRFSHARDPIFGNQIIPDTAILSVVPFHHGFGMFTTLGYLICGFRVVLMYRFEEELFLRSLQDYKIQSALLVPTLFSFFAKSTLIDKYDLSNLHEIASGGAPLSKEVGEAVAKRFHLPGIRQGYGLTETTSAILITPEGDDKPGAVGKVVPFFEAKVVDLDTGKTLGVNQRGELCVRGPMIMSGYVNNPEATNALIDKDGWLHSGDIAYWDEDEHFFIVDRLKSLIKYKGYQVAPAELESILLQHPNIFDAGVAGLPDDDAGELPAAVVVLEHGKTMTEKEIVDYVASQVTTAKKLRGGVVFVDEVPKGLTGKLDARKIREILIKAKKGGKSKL
In short: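 Inhibition of purified Photinus luciferase is measured by luminescence. Substrate levels (D-luciferin, ATP) sit at their KM values. Each compound is tested in a concentration series.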

[2] = qHTS assay to identify small molecule agonists of the constitutive androstane receptor (CAR) signaling pathway - cell viability counter screen (AID 1224836); note: nearly all actives have a fitted effect of over 45% in size; note: potency is the fitted concentration of half-maximal effect
In short: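 HepG2-CYP2B6-hCAR, 2500 cells/well, 4 h pre-incubation; cpd 15 conc + PK11195 0.75 uM final; 23 h, 37 C/5% CO2; CellTiter-Fluor, fluorescence.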

[3] = qHTS assay to identify small molecule antagonists of the constitutive androstane receptor (CAR) signaling pathway - cell viability counter screen (AID 1224837); note: nearly all actives have a fitted effect of over 45% in size; note: potency is the fitted concentration of half-maximal effect
In short: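 HepG2 cells stably expressing hCAR and a CYP2B6-2.2kb reporter were plated and pre-incubated 4 hr at 37 C/5% CO2, then given compounds at 15 concentrations plus 50 nM CITCO (final). After 23 hr, viability was read by CellTiter-Fluor fluorescence.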

[4] = qHTS assay to identify small molecule antagonists of the estrogen related receptor signaling pathway with the pleiotropic PPARgamma coactivator (PGC) from Tox21 10K library - cell viability counter screen (AID 1224840; active = well fitted cell-killing curve with a large enough effect in the repeat runs, not every such curve was filed as active; note: nearly all actives have a fitted effect of over 40% in size)
In short: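 PGC/ERR cells were seeded at 2,000 cells/well and left 6 hours at 37 C/5% CO2 before pin-tool addition of compounds in DMSO. After 17.5 hours at 37 C, CellTiter-Fluor was added and fluorescence read 30 minutes later.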

[5] = qHTS assay to identify small molecule agonists of the hypoxia (HIF-1) signaling pathway - cell viability counter screen (AID 1224844; calls by dose curve; note: nearly all actives have a fitted effect of over 50% in size; note: potency is the fitted concentration of half-maximal effect)
In short: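 HRE-bla ME-180 cells in medium with 0.5% dialyzed FBS were preincubated 5 hrs at 37C, exposed to compounds for 17 hrs, then viability was read as CellTiter-Glo luminescence after 30 min at room temperature, in the reporter wells.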

[6] = qHTS assay to identify small molecule agonists of H2AX (AID 1224845; active = well fitted activation curve with a large enough effect in the signal ratio in the repeat runs, not every such curve was filed as active; the % refers to the signal ratio; note: potency is the fitted concentration of half-maximal effect)
In short: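 Phospho-H2AX Ser139 measured by HTRF (ex 320 nm; em 665 and 620 nm) after 24 hr antibody incubation. Compounds, 15 concentrations, 0.76% DMSO, were applied to CHO-K1 cells for 3hr at 37C before lysis.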

[7] = qHTS assay to identify small molecule antagonists of the estrogen related receptor signaling pathway with the pleiotropic PPARgamma coactivator (PGC) from Tox21 10K library (AID 1224841; call rule not given here; note: actives are mostly falling curves and most rising ones were filed inactive; nearly all actives have a fitted effect of over 50% in size; note: potency is the fitted concentration of half-maximal effect)
In short: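 PGC/ERR reporter cells were seeded at 2,000 cells/well and held 6 hours at 37 C/5% CO2 before pin-tool addition of compounds in DMSO. After 18 hours at 37 C, One-Glo was added and luminescence read after 30 minutes at room temperature.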

[8] = qHTS assay to identify small molecule agonists of the estrogen related receptor signaling pathway with the pleiotropic PPARgamma coactivator (PGC) from Tox21 10K library (AID 1224842); note: nearly all actives have a fitted effect of over 15% in size; note: potency is the fitted concentration of half-maximal effect
In short: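 Luminescence from One-Glo (30 min, room temperature) measured after PGC/ERR cells had 18 h at 37 C with pinned compound (23 nL in DMSO). Cells had been seeded at 2,000 per well and pre-incubated 6 h.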

[9] = biological target: Nuclear receptor subfamily 1 group I member 3 (Homo sapiens) (UniProt Q14994); assay: qHTS assay to identify small molecule antagonists of the constitutive androstane receptor (CAR) signaling pathway (AID 1224838); note: nearly all actives have a fitted effect of over 40% in size; note: potency is the fitted concentration of half-maximal effect
Sequence of Nuclear receptor subfamily 1 group I member 3 (Homo sapiens) (Q14994 whole entry, looked up): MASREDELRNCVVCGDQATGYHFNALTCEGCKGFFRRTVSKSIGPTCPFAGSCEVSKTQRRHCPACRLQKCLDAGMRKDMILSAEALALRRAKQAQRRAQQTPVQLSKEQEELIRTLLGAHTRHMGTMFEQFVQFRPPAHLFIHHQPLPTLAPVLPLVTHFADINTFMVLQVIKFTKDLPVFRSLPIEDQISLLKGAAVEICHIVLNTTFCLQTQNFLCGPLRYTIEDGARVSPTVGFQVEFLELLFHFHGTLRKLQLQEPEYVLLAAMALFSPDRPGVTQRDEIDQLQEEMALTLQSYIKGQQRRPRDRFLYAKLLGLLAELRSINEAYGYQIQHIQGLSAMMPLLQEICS
In short: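 HepG2 cells stably co-transfected with hCAR and a CYP2B6-2.2kb luciferase reporter were seeded 4 h before compound addition at 15 concentrations. Cells were stimulated with 50 nM CITCO (final) for 24 h at 37 C; luciferase luminescence was then read.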

[10] = biological target: Nuclear receptor subfamily 1 group I member 3 (Homo sapiens) (UniProt Q14994); assay: qHTS assay to identify small molecule agonists of the constitutive androstane receptor (CAR) signaling pathway (AID 1224839); note: nearly all actives have a fitted effect of over 15% in size; note: potency is the fitted concentration of half-maximal effect;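 for activation: HepG2 cells stably carrying human CAR and a CYP2B6 luciferase reporter; series mostly up to about 92 µM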
In short: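 HepG2-CYP2B6-hCAR cells, 2500/well, 4 h pre-incubation; compounds 15 conc.; PK11195 0.75 uM final; 24 h, 37 C/5% CO2; ONE-Glo luciferase read.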

| SMILES | Potency [1] | Potency [2] | Potency [3] | Potency [4] | Potency [5] | Potency [6] | Potency [7] | Potency [8] | Potency [9] | Potency [10] |
| --- | --- | --- | --- | --- | --- | --- | --- | --- | --- | --- |
| CCCCn1cc[n+](C)c1C | inactive | inactive | inactive | inactive | inactive | inactive |  |  |  |  |
| CCCCCCn1cc[n+](C)c1 | inactive | inactive | inactive | inactive | inactive | inactive |  |  |  |  |
| O=c1[nH]c(=O)n(Cl)c(=O)n1Cl | inactive | inactive | inactive | inactive | inactive | inactive | inactive | inactive |  |  |
| CCCC[N+]1(C)CCCCC1 | inactive | inactive | inactive | inactive | inactive | inactive |  |  |  |  |
| Nc1ccc(Cl)cc1 | inactive | inactive | inactive |  | inactive | inactive |  |  | inactive | inactive |
| O=[N+]([O-])c1ccccc1O | inactive | inactive | inactive |  | inactive | inactive | inactive | inactive | inactive | inactive |
| CN(C)[C@@H]1C(=O)C(C(N)=O)=C(O)[C@@]2(O)C(=O)C3=C(O)c4c(O)cccc4[C@@](C)(O)[C@H]3[C@H](O)[C@@H]12 | inactive | inactive | inactive |  | inactive |  |  |  |  |  |
| Cc1cc(-c2ccc(N)c(C)c2)ccc1N | 36 µM (active) and 56.2 µM (active) and 63.3 µM (active) | inactive | inactive | inactive | inactive |  |  |  | inactive | 12.2 µM (active) |
| CCOP(=S)(OCC)Oc1ccc2c(C)c(Cl)c(=O)oc2c1 | inactive and 15.5 µM (active) | inactive | inactive | inactive | inactive | inactive | inactive | inactive and 11.9 µM (active) | inactive | 31 µM (active) and 27.3 µM (active) and 29.8 µM (active) |
| Cc1cc(Cl)ccc1N | inactive | inactive | inactive | inactive | inactive | inactive |  |  | inactive | inactive |
| CCNc1nc(Cl)nc(NCC)n1 | inactive | inactive | inactive | inactive | 55.2 µM (active) and inactive | inactive | inactive | inactive | inactive | inactive |
| COP(=O)(OC)C(O)C(Cl)(Cl)Cl (configuration not stated) | inactive | inactive | inactive |  | inactive | inactive | 24.6 µM (active) and inactive | inactive | inactive |  |
| C[C@]12CCC(=O)C=C1CC[C@@H]1[C@@H]2CC[C@]2(C)C(=O)CC[C@@H]12 | inactive | inactive | inactive |  | inactive | 88.3 µM (active) | 67.4 µM (active) and inactive | inactive | inactive | inactive |
| O=C(O)C(Cl)Cl | inactive | inactive | inactive | inactive | inactive | inactive |  |  |  |  |
| CCn1cc[n+](C)c1C | inactive | inactive | inactive | inactive | inactive | inactive |  |  |  |  |
| COc1ccccc1N | inactive | inactive | inactive |  | inactive | inactive | inactive | inactive |  |  |
| C1CCC(NC2CCCCC2)CC1 | inactive | inactive | inactive |  | inactive | inactive |  |  | inactive | inactive |
| O=C(O)CCl | inactive | inactive | inactive |  | inactive | inactive | inactive | inactive |  |  |
| COCC(=O)N(c1c(C)cccc1C)C(C)C(=O)OC (configuration not stated) | inactive | inactive | inactive |  | inactive | inactive | inactive | inactive | inactive | inactive |
| CCCC[N+]1(C)CCCC1 | inactive | inactive | inactive | inactive | inactive | inactive |  |  |  |  |
| O=C(O)c1nc(Cl)ccc1Cl | inactive | inactive | inactive | inactive | inactive | inactive |  |  |  |  |
| O=C(O)C(Cl)(Cl)Cl | inactive | inactive | inactive | inactive | inactive | inactive |  |  | inactive | inactive |
| CCCC[n+]1ccccc1 | inactive | inactive | inactive | inactive | inactive | inactive |  |  |  |  |
| Nc1ccc(-c2ccc(N)cc2)cc1 | 78.7 µM (active) and 28.1 µM (active) | inactive | inactive | inactive | inactive |  |  |  | inactive | 53.9 µM (active) and inactive and 21.7 µM (active) |
| OCCOc1ccccc1 | inactive | inactive | inactive |  | inactive | inactive | inactive | inactive | inactive | inactive |
| O=c1nc(O)n(Cl)c(=O)n1Cl | inactive | inactive | inactive |  | inactive | inactive | inactive | inactive |  |  |
| CC(=O)[O][Hg][c]1ccccc1 | 1.25 µM (active) and 3.99 µM (active) and 2.75 µM (active) | 2.41 µM (active) and 4.33 µM (active) and 5.96 µM (active) | 2.71 µM (active) and 4.33 µM (active) and 5.31 µM (active) |  | 154 nM (active) and 1.74 µM (active) and 2.68 µM (active) |  | 2.71 µM (active) and 4.86 µM (active) and 9.44 µM (active) | inactive | 2.41 µM (active) and 4.33 µM (active) and 5.31 µM (active) | inactive |
